Structures are written as SMILES. About 3,300 (0.89%) of roughly 370,000 compounds were called active.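 How the source made its calls: active means activation above the mean of all tested compounds plus 3 SD, computed per campaign excluding outliers beyond control limits (cut at about 13% in these data); inactive means the rest.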 What follows is part of a selection rich in actives, with near analogues and random picks from the rest.

Sequence of Kallikrein-7 (Homo sapiens) (P49862 whole entry, looked up): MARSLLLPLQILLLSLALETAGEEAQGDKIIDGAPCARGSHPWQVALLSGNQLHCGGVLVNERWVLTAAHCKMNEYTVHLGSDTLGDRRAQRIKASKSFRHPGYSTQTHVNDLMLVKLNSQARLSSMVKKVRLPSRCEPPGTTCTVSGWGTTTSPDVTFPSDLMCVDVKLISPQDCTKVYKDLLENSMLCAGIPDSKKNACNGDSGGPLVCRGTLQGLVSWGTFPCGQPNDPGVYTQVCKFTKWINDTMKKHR

This assay has as its target Kallikrein-7 (Homo sapiens) (UniProt P49862). Kind of assay: proKLK7 zymogen activators, primary screen, biochemical, fluorescence intensity (AID 652039). The settings on record: purified proKLK7, EDANS-DABCYL substrate fluorescence; at 7 µM; active compounds read high; 100% is mature enzyme control, 0% vehicle.
Regarding `O=C(CSc1nc2ccccc2n1Cc1ccccc1)NNC(=S)Nc1ccccc1`, the activation was -0.17% (inactive).

On to `Cc1nc2ccccn2c(=O)c1NC(=O)c1cccs1`, for which the activation was 0.03% (inactive).

On to `CCOC(=O)C1=C(O)/C(=C/c2ccc(OCC(=O)Nc3ccc(C)cc3)cc2)N=C1C`, for which the activation was 31.9% (active).

On to `CCOC(=O)C1=C(CC)OC(N)=C(C#N)C1c1ccc(F)cc1F` (stereo unspecified), for which the activation was -0.17% (inactive).

For the molecule `COc1ccc(-n2c(SCC(=O)Nc3ccc4c(c3)OCCO4)nnc2-c2ccc(Cl)cc2)cc1`, the activation was -0.65% (inactive).

Regarding `CCn1c2ccccc2c2cc(NC(=O)CSc3nnc(-c4ccccc4)n3-c3ccc(C)cc3)ccc21`, the activation was -0.54% (inactive).

On to `Cc1cc(=O)oc2c3c(cc(OCC(=O)N[C@H](C(=O)O)c4ccccc4)c12)OC(C)(C)CC3`, for which the activation is 47.5% (active).

Turning to `CC(CCN1CCC(C(O)(c2ccccc2)c2ccccc2)CC1)Oc1ccc([N+](=O)[O-])cc1Cl` (stereo unspecified), the activation is -0.54% (inactive).

In the case of `CCC(c1nnnn1Cc1ccco1)N(Cc1cc2cc(OC)ccc2[nH]c1=O)C1CCCCC1` (stereo unspecified), the activation is 1.29% (inactive).

Turning to `CCOCCCNC(=O)c1cc2c(=O)n3ccccc3nc2s1`, the activation was 40.6% (active).

For the molecule `O=C(O)c1cnn2c(C(F)(F)F)cc(-c3ccccc3)nc12`, the activation was -0.59% (inactive).

For the molecule `CC(=O)Nc1ccc(-c2cn3cccnc3n2)cc1`, the activation is 64.7% (active).

Turning to `CC(C)Nc1ncnc2c1nnn2Cc1ccccc1`, the activation is 0.3% (inactive).

As to `C=CCN1C(=O)[C@@H](CC(=O)N2CCN(C(=O)OCC)CC2)[C@]2(C(=O)OCC)CCCCC/C=C/12`, the activation was 0.05% (inactive).

For the molecule `Cc1cc(C)c2c(n1)nn1c(-n3ccnc3)cc(C)nc21`, the activation was 15.7% (active).

For `CS(=O)(=O)N(CC(O)Cn1c2ccccc2c2ccccc21)c1cccc2ccccc12` (stereo unspecified), the activation was -1.25% (inactive).

On to `CCCOc1ccc2c3c(c(=O)oc2c1OCCC)CCC3`, for which the activation is -1.41% (inactive).

As for `C=CS(=O)(=O)N(Cc1nnn(Cc2ccccc2)c1Br)[C@H](C(=O)OC)C(C)C`, the activation was -0.36% (inactive).

`CCOCCCNC(=O)c1cn(CC(C)C)c(=O)c2c1c1ccccc1n2C`: the activation was -1.85% (inactive).

As for `Cc1cc(C)c2nc3nc(C)cc(C)c3c(N)c2c1`, the activation is 52.6% (active).

As for `COc1ccccc1C(=O)Nn1c(-c2cccs2)nc2ccccc2c1=O`, the activation was -0.4% (inactive).

Turning to `O=C1c2ccccc2NC(c2ccccc2O)N1NS(=O)(=O)c1ccccc1` (stereo unspecified), the activation was 6.73% (inactive).

For `Cc1c(CC(=O)NCC(=O)NCC(=O)O)c(=O)oc2cc3oc4c(c3cc12)CCCC4`, the activation is -11.5% (inactive).

For `CN(C)c1ccc(NC(=O)NC2CCCCN(Cc3ccc(Cl)cc3)C2=O)cc1` (stereo unspecified), the activation was 0.67% (inactive).

Take `CCCCN(CC)CCNC(=O)CCNC(=O)Cn1ccc2ccccc2c1=O`: the activation was -0.2% (inactive).

On to `CC(C)(C)C(=O)Nc1ccc(-c2cn3cccnc3n2)cc1`, for which the activation was 65.9% (active).

Consider `O=C(NCC1COc2ccccc2O1)c1ccc(NC(=O)c2cc(F)ccc2F)cc1` (stereo unspecified), for which the activation is 1.38% (inactive).

For the molecule `COC(=O)[C@]12C[C@H](CC(=O)NCCCN3CCCC3=O)C(=O)N(CCc3ccc(OC)c(OC)c3)C1=C[C@H](COCc1ccccc1)O[C@@H]2C`, the activation was -0.02% (inactive).

In the case of `COc1cc(/C=C/C(=O)Nc2ccc(OC)c(S(=O)(=O)N3CCOCC3)c2)ccc1OCC#N`, the activation was 40.2% (active).

With `COc1ccc(OC)c(Cc2cnc3nc(N)nc(N)c3c2C)c1`, the activation is -0.29% (inactive).

Consider `COc1ccc(N2CCN(C(=O)CSc3nnc4ncccn34)CC2)cc1`, for which the activation was 0.11% (inactive).

`CCOC(=O)[C@]12CCCC=C1N(CCCOC)C(=O)[C@@H]2CC(=O)N1CCOCC1`: the activation is 0.35% (inactive).

As to `CC(=O)C1(C(=O)Nc2nccs2)CC(c2ccccc2C(F)(F)F)=NO1` (stereo unspecified), the activation was 1.07% (inactive).

As for `Cc1ccc(-c2c(N)nc3ncccn23)cc1`, the activation is 1.47% (inactive).

As to `COc1cccc(CNC(=O)CNS(=O)(=O)c2ccc3nc(C)sc3c2)c1OC`, the activation was 0.09% (inactive).

Turning to `CCCCc1nc(NCc2ccccc2)c(C#N)c2c1CCCC2`, the activation is -0.04% (inactive).

Consider `CN(CCNC(=O)c1cc2c(-c3ccccc3F)nn(C)c2s1)C1CCCCC1`, for which the activation was -1.03% (inactive).

For the molecule `O=C(NCc1cccs1)C1CCCN(S(=O)(=O)c2ccc([N+](=O)[O-])cc2)C1` (stereo unspecified), the activation was -0.47% (inactive).

For the molecule `COc1ccc(CNC(=O)COC(=O)C(CCSC)N2C(=O)c3ccccc3C2=O)cc1` (stereo unspecified), the activation was 0.41% (inactive).

For the molecule `COc1ccc(CCNC(=O)c2cc3sccc3n2C)cc1OC`, the activation is -0.31% (inactive).

For `COC(=O)[C@]12C[C@H](CC(=O)NCc3ccccc3)C(=O)N(CCc3ccc(OC)c(OC)c3)C1=C[C@H](C(C)(C)C)O[C@@H]2C`, the activation was 0.13% (inactive).

Consider `CCOC(=O)C1CCCN(C(=O)c2cccc(S(=O)(=O)N3CCOCC3)c2)C1` (stereo unspecified), for which the activation was -0.32% (inactive).

With `CCOc1ccc(N2C(=O)CC(N(O)c3ccccc3)C2=O)cc1` (stereo unspecified), the activation was 95.9% (active).

With `COc1cccc(/C=C2\CC3(OC(C)=O)CCCN2C3)c1` (stereo unspecified), the activation is 0.57% (inactive).

`CC(CN1CCOCC1)OC(=O)c1ccc(C(C)(C)C)cc1` (stereo unspecified): the activation was 0.72% (inactive).

Consider `COCc1cc(=O)[nH]c2cc(NC(=O)C(F)(F)F)c(C)cc12`, for which the activation is 466% (active).

In the case of `COc1cc2c(cc1OC)CC1(CCCCC1)N=C2`, the activation was 165% (active).

`O=C(OC12CCCN(C1)/C(=C/c1cccnc1)C2)C1CCCC1` (stereo unspecified): the activation is 0.01% (inactive).

With `COc1ccc(CN2C(=O)N3Cc4cc(OC)ccc4C3CS2(=O)=O)cc1` (stereo unspecified), the activation was 0.22% (inactive).

For the molecule `COC(=O)C1(C)NC(c2ccccc2OC)C2C(=O)N(c3ccccc3)C(=O)C21` (stereo unspecified), the activation is 0.39% (inactive).

On to `COCc1cc(=O)[nH]c(-c2ccc(C(F)(F)F)cc2)n1`, for which the activation is 0.23% (inactive).

On to `CCCCNC(=O)C[C@@H]1C(=O)N(CCc2ccc(Cl)cc2)C2=CCCC[C@]21C(=O)OCC`, for which the activation is 0.21% (inactive).

With `Cc1nn(-c2ccccc2)c(C)c1NC(=O)COC(=O)c1cc(Cl)ccc1O`, the activation was 24.7% (active).

Regarding `COc1ccc(-n2c(SCC(=O)Nc3ccc4cn[nH]c4c3)nnc2-c2cccnc2)cc1`, the activation is -0.83% (inactive).

Consider `COc1ccc(-c2ccnc(SCC(=O)N3CCOCC3)n2)cc1`, for which the activation is 0.01% (inactive).

Consider `CCN1CCN(C(=O)Cn2nc(C)n3c(cc4c(OC)cccc43)c2=O)CC1`, for which the activation is 21% (active).

Consider `Cc1[nH]c(=O)c(C(=O)/C=C/c2ccccc2)c2c1CCCC2`, for which the activation was -0.01% (inactive).

In the case of `Cc1ccccc1Nc1c(-c2ccccc2)nc2ncccn12`, the activation is 0.74% (inactive).

Consider `Cc1nc2cccnc2nc1C`, for which the activation was -0.19% (inactive).

`COc1cccc(N(C)C(=O)[C@@H](C)[C@@H](O)c2ccc3ccccc3c2)c1`: the activation is -0.02% (inactive).

With `CC1C(=O)C(C)C(c2ccc(O)cc2)NC1c1ccc(O)cc1` (stereo unspecified), the activation was 0.15% (inactive).

Consider `COc1cccc(-c2coc3cc4oc(=O)c(CC(=O)O)c(C)c4cc23)c1`, for which the activation is 0.62% (inactive).

For `O=C(CSc1nc2ccccc2s1)N=Nc1c(O)[nH]c2ccccc12`, the activation is 0.68% (inactive).

For `COCCN(CCOC)c1nc(N)c2c(N)nc3c(c2c1C#N)CC(=O)N3Cc1ccc(Cl)cc1`, the activation is 50.3% (active).

Regarding `C=C(C)C#CC(Cc1ccccc1)N(CC1CC1)/C(N)=N/C(=O)OCc1ccccc1` (stereo unspecified), the activation was -0.43% (inactive).

For the molecule `COC(=O)[C@]12C[C@H](CC(=O)N3CCN(C(=O)C4CC4)CC3)C(=O)N(CCC3=CCCCC3)C1=C[C@H](C(C)C)O[C@@H]2C1CC1`, the activation is 0.25% (inactive).

Regarding `CCCCCn1c(=O)c(C(=O)OCC)c(Cl)c2ccccc21`, the activation is 27.6% (active).

On to `Cc1cc(C(=O)OCC(=O)N2C(C)CCCC2C)c2ccccc2n1` (stereo unspecified), for which the activation is -1.23% (inactive).

As for `CCCC[C@H]1C2CC(OC(=O)NCc3ccccc3)C(C2)[C@H]2CCCCN21` (stereo partly specified), the activation is 0.07% (inactive).

Regarding `N#Cc1nc(Cc2cccc3ccccc23)oc1NCc1ccc2c(c1)OCO2`, the activation is 0.74% (inactive).

Consider `CCOC(=O)[C@]12CCCC3=C1N(CCC3)C(=O)[C@@H](CC(=O)NCc1cccs1)C2`, for which the activation is -0.54% (inactive).

For the molecule `COc1ccc([C@H]2OC(=O)C[C@H]2C(=O)N2CCN(c3ccccc3F)CC2)cc1OC`, the activation was -0.74% (inactive).

As for `COc1ccc(CSc2nnc(-c3cccc(C)c3)n2C)cc1`, the activation is -0.66% (inactive).

With `C=CCOc1ccc(/C=C/C(=O)OCC(=O)NCC2CCCO2)cc1` (stereo unspecified), the activation was -1.06% (inactive).

With `COc1cc(/C=N\NC(=O)c2nonc2N)c(OC)cc1Br`, the activation is 163% (active).

Turning to `CCc1ccc(-c2cc(C(=O)NCc3ccco3)c3ccccc3n2)s1`, the activation was 41.4% (active).

Regarding `C#CCN([C@H](C(=O)OC)C(C)CC)S(=O)(=O)c1ccccc1Br` (stereo partly specified), the activation is 0.19% (inactive).

`CCCNC(=O)Nc1ccc2c(c1)C(=O)N(C)[C@H]1CC[C@H](CC(=O)NCC3CCCCC3)O[C@@H]1CO2`: the activation was 0.14% (inactive).

For the molecule `COc1ccc(CCNC(=O)COC(=O)c2cc(=O)c3ccccc3o2)cc1`, the activation was 0.13% (inactive).

In the case of `CN(C(=O)CCn1c(=S)oc2ccccc21)C1CCCCC1`, the activation was -0.28% (inactive).

With `O=C(CCl)NC1CCCCN(Cc2cccc(C(F)(F)F)c2)C1=O` (stereo unspecified), the activation is -0.51% (inactive).

For `Cc1cc2nc3c(=O)[nH]c(=O)nc-3n(C[C@H](O)[C@H](O)[C@H](O)CO)c2cc1C`, the activation is -49.4% (inactive).

Consider `O=C(NCCC1=CCCCC1)C1CCN(S(=O)(=O)c2ccc(Cl)s2)CC1`, for which the activation was 0.13% (inactive).

For the molecule `CCN(CC)CCCC(C)n1c2nc(=O)[nH]c(=O)c-2nc2cc(Cl)ccc21` (stereo unspecified), the activation was 75.5% (active).

For `CCc1cc(=O)oc2c(C)c(OCC(=O)NCCN3CCOCC3)ccc12`, the activation is 1.04% (inactive).

As for `CCCCCCCCNS(=O)(=O)/C=C/c1cc(C)ccc1CNC(=O)OC(C)(C)C`, the activation is 0.37% (inactive).

Values taken from PubChem BioAssay AID652039 (The Scripps Research Institute Molecular Screening Center, 2013).
